TRHR PAM: qHTS for Small Molecule Agonists and Allosteric Enhancers of Human TRH Receptor: Primary Screen for Enhancers; Thyrotropin-releasing hormone receptor (Homo sapiens), P34981; TRHR cells, fluo-8 calcium fluorescence, EC20 TRH enhancement; enhancement, % at 2 µM; 360,000 tested, 0.66% active; AID 493056, 2011; in the data active = enhancement above about 30%
Target sequence (P34981 whole entry, looked up): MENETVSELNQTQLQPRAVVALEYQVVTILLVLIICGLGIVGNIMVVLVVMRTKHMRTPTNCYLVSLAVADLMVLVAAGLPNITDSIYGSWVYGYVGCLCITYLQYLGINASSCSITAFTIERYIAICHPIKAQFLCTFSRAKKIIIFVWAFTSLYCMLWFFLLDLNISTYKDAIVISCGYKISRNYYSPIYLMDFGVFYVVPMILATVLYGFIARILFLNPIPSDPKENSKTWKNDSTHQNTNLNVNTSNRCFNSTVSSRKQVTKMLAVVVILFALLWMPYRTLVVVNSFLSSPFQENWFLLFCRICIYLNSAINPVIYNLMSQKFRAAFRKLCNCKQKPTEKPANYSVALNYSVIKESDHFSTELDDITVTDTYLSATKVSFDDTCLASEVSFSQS
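TRHR-expressing cells loaded with fluo-8 calcium dye were read kinetically (ex 480/em 530) during compound addition, then stimulated with an EC20 of TRH (10 nM final). Enhancement of the Gq-mediated intracellular calcium response was scored.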
D1 agonist: Allosteric Agonists of the Human D1 Dopamine Receptor: qHTS | D(1A) dopamine receptor (Homo sapiens), P21728 | HEK293 T-REx D1 cells, calcium flux, agonist mode | activation, % at 2 µM | 360,000 tested, 1% active | AID 504660, 2011
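Inducible HEK293 T-REx D1 cells, force-coupled to calcium signalling, were plated at 4000 cells/well with tetracycline and held overnight at 30 C. After no-wash calcium dye loading, compound-evoked calcium rise over 180 s flagged agonists.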
D1 potentiator: Potentiators of Human D1 Dopamine Receptor: qHTS | HEK293 TREx D1 cells, calcium flux, dopamine EC20 potentiation | potentiation, % at 10 µM | 360,000 tested, 0.036% active; in the data active = potentiation above about 30%
D1 antag: Antagonist of Human D 1 Dopamine Receptor: qHTS; 360,000 tested, 3.2% active; D(1A) dopamine receptor (Homo sapiens), P21728; activity change, negative = inhibition, % at 10 µM; HEK293 TREx D1 cells, calcium flux, dopamine EC80; active compounds read low; AID 504652, 2011; in the data active = activity change below about -30%
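After overnight tetracycline induction at 30 C, force-coupled D1 HEK293 cells took up a no-wash calcium dye at room temperature. Compounds were added and monitored 180 s, and the response to EC80 dopamine was then recorded.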
TRHR ag: qHTS for Small Molecule Agonists and Allosteric Enhancers of Human TRH Receptor: Primary Screen for Agonists; Thyrotropin-releasing hormone receptor (Homo sapiens), P34981; TRHR cells, calcium flux fluo-8, FDSS agonist mode; activation, % at 2 µM; 360,000 tested, 0.18% active; AID 493084, 2011
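Fluo-8-loaded TRHR cells; 10 s baseline, compound added, kinetic Ca2+ fluorescence read 1/s, agonist mode.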
Numbers stand for hits; - = inactive. Compounds with a hit are over-represented: about 4.7% of the library has one in this group of screens. Rule as the data show it, unless noted: active = activation above about 30%; inactive = the rest.

SMILES | TRHR PAM | D1 agonist | D1 potentiator | D1 antag | TRHR ag
N#C/C(=C(/O)CSc1nnc(Cc2cccs2)n1C1CCCCC1)c1nc2ccccc2[nH]1 | - | - | - | - | -
COc1ccc(OCc2cc(C(=O)NC(C)c3csc(C)n3)no2)c(Cl)c1 (stereo not drawn) | - | - | - | - | -
Cc1nc(-c2coc3cc(O)c(C)cc3c2=O)cs1 | - | - | - | -50.5 | -
O=C(CCc1ccccc1)N/N=C/c1cc(Br)ccc1O | - | - | - | -43 | -
CC(NC(=O)c1cc2cc(Br)ccc2oc1=N)c1ccccc1 (stereo not drawn) | - | - | - | -53 | -
Cc1ccc(NS(=O)(=O)c2c(C)nc3sccn3c2=O)c(Cl)c1 | - | - | - | - | -
Cc1ccccc1OCC(O)Cn1c(=N)n(Cc2ccccc2)c2ccccc21 (stereo not drawn) | - | 44.8 | - | -37.7 | -
CCOc1ccc(-c2cc(C(=O)NCc3ccccc3Cl)c3ccccc3n2)cc1 | - | - | - | -36 | -
COc1ccc(S(=O)(=O)N2CCN(C(=O)c3cc(C)on3)CC2)cc1 | - | - | - | - | -
Cc1cccc(C)c1OCc1cc(C(=O)N2CCC(c3ccncc3)CC2)no1 | - | - | - | -42 | -
Cc1cc(Cl)c(S(=O)(=O)Nc2ccc3c(c2)OCO3)cc1OCC(N)=O | - | - | - | -34.2 | -
CCOC(=O)c1cc(=O)[nH]c2ccccc12 | - | - | - | - | -
Cc1ccc(NC(=O)c2c(C)oc3ncn(CC(C)C)c(=O)c23)nc1 | 31 | - | - | - | -
COc1cc2nc(SCc3ccc(Cl)cc3)n3nc(CCn4nc(C)cc4C)nc3c2cc1OC | - | - | - | - | -
COc1ccc(NC(=O)c2cc(C3CC3)nc3c2c(C)nn3-c2ccc(C)cc2)cc1OC | - | - | - | - | -
Cc1ccccc1C(=O)NNC(=O)C1CCN(C(=O)Nc2ccccc2)CC1 | - | - | - | -45.1 | -
COc1ccc(C(=O)Nc2ccccc2C(=O)O)cc1Cl | - | - | - | - | -
CCc1ccc(-c2cc(C)no2)cc1S(=O)(=O)N1CCOc2ccccc21 | - | - | - | - | -
O=C(NCc1cccnc1)Nc1cccc(Cl)c1Cl | - | - | - | -30 | -
COc1ccc(NC(=O)CSc2ncccc2C(=O)OC(C)C)cc1OC | - | - | - | -37 | -
CN1CCN(NC(=O)c2cn(-c3ccccc3)nc2-c2cccc(Br)c2)CC1 | - | - | - | -33.4 | -
CCOC(=O)c1c(C)[nH]c(C)c1S(=O)(=O)N1CCC(C(=O)Nc2ccc(C)cn2)CC1 | - | - | - | - | -
COc1ccccc1C(=O)N1CC(=O)Nc2ccc(C)cc2C1c1ccc(F)cc1 (stereo not drawn) | - | - | - | - | -
O=C(CS(=O)(=O)Cc1ccccc1)N1CCN(c2cccc(C(F)(F)F)c2)CC1 | - | - | - | -33 | -
Cc1c(/C=C(\C#N)C(=O)Nc2cccc(Cl)c2)c2ccccc2n1Cc1ccccc1 | - | 32 | - | - | -
SMILES | TRHR PAM | D1 agonist | D1 potentiator | D1 antag | TRHR ag
CC(C)OC(=O)c1ccc(COC(=O)c2cccc(-c3nnc(-c4ccccc4)o3)c2)cc1 | - | - | - | - | -
COc1cc(OC)c(CN2CCN(c3ccc(F)cc3)CC2)cc1Br | - | - | - | -31 | -
COc1ccc(S(=O)(=O)NCCc2csc(-c3cccc(F)c3)n2)cc1OC | - | - | - | - | -
CCC1Oc2ccccc2N(CC(=O)NCc2cc(OC)ccc2OC)C1=O (stereo not drawn) | - | - | - | - | -
N#Cc1c(C(F)(F)F)cc(-c2ccco2)nc1SCc1ccncc1 | - | 36.6 | - | - | -
Cc1ccc(CNC(=O)Cn2cc(C(=O)c3ccc(Cl)cc3)c(=O)c3ccc(C)nc32)cc1 | - | - | - | - | -
Cc1cc(Br)ccc1SCC(=O)NNC(=O)c1ccco1 | - | - | - | - | -
COc1ccccc1CNC(=O)Cc1c(C)c2c(cc(C)c3c(C)coc32)oc1=O | - | - | - | - | -
